# Assay outcomes (PubChem BioAssay)
# A selection: hits, their analogues and other compounds. The true share with any hit is near 1.3%.
# Bcl-xL primary: blocks human Bcl-xL binding to Bim BH3 peptide; Q07817; GST-Bcl-xL / FITC-Bim BH3 peptide fluorescence polarization; inhibition, % at 10.9 µM; 320,000 compounds, 0.7% hits; AID 2129;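 active means inhibition above the mean of all tested compounds plus 3 SD, cutoff set per campaign, cut at about 30% in these data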;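 further: 0% = DMSO wells and 100% = unlabeled Bim-BH3 peptide competitor; inhibitors lower millipolarization by displacing the labeled peptide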
# MEX-5 binding: C. elegans MEX-5 TCR-2 RNA binding activity; Q9XUB2; MEX-5/FITC-TCR2 RNA binding, fluorescence polarization; hits give low values; activity score (negative = inhibition of binding), % at 10 µM; 300,000 compounds, 0.38% hits; AID 1832;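 active means inhibition past about -25% in most replicates, and total fluorescence under double the plate's negative control median, limit read from the data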;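 further: 0% = DMSO and -100% = 5 µM competing unlabeled TCR2 RNA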
# GLD-1 TGE inh: GLD-1-TGE RNA interaction inhibition (C. elegans); Q17339; purified GLD-1 + fluorescein TGE RNA, fluorescence polarization; inhibition, % at 5.96 µM; 320,000 compounds, 0.44% hits;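 active means percent inhibition above a per-plate cutoff, the plate mean of test compounds plus 3 SD, cut at about 30% in these data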;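 further: 0% = DMSO wells with GLD-1 and probe and 100% = wells lacking GLD-1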
# Target sequence (Q17339 whole entry, looked up): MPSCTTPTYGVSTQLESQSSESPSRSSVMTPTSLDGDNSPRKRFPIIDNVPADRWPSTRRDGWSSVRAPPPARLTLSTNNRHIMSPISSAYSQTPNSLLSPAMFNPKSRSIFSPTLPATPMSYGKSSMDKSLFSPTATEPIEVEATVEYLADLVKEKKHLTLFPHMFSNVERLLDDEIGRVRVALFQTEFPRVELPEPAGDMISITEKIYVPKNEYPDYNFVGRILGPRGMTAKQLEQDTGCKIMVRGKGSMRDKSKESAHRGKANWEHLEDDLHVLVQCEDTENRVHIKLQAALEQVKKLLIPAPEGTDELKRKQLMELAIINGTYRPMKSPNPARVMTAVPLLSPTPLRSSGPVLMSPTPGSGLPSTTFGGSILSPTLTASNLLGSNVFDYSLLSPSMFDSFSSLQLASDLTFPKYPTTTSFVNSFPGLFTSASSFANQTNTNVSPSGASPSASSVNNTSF
# EBV gp42 block: inhibitors of Epstein-Barr virus glycoprotein 42; inhibition, % (tested at 21.74 µM); 220,000 compounds, 0.42% hits; Fluorescence polarization binding assay, mP read-out; AID 1085; in the data active means inhibition above about 50%
# eLon inh: E. coli protease La inhibition | inhibition, % at 7.94 µM | purified E. coli Lon protease, fluorescence polarization | P0A9M0 | 360,000 compounds, 0.42% hits; in the data active means inhibition above about 13%, passing the limit was not always enough;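 further: 0% = enzyme with probe and DMSO and 100% = no enzyme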
# GLD-1 TGE cf: GLD-1 TGE RNA interaction inhibition, confirmation. 550 compounds, 10% hits. shares compounds with GLD-1 TGE inh. GLD-1/FL-TGE RNA fluorescence polarization, biochemical. inhibition, % at 5.96 µM;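 active means average inhibition across triplicates above the hit cutoff set in the primary screen, cut at about 32% in these data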;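 further: 0% = GLD-1 with RNA probe and DMSO and 100% = wells lacking GLD-1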
# An asterisk follows results filed as active; . = no result shown.
SMILES,Bcl-xL primary,MEX-5 binding,GLD-1 TGE inh,EBV gp42 block,eLon inh,GLD-1 TGE cf
Clc1cccc(Cl)c1-c1noc(CN2CCOCC2)n1,4.9,-0.3,1.1,-12.4,-7.0,.
CC(=O)Oc1ccc(C(=O)[C@H]2[C@H]3C(=O)N(c4ccccc4)C(=O)[C@H]3[C@@H]3C=CC=NN32)cc1,25.7,2.9,31.4*,-15.8,-2.5,2.9
CC1=NOC(=O)/C1=C\c1ccc(-c2cccc(Cl)c2)o1,-0.9,1.0,-23.4,-20.7,-12.2,.
CCN(CC)CCNC(C(=O)Nc1cc(C(F)(F)F)ccc1Cl)c1ccccc1 (stereo unspecified),-6.3,-3.7,35.2*,-49.5,1.0,-0.5
Cc1c(C(=O)C(=O)NCCCn2ccnc2)c2ccccc2n1C,-0.6,0.1,2.8,-5.4,8.4,.
CC(C)NC(=O)CC(=O)NN=C1CCCCC1,-1.1,1.4,8.7,7.8,8.5,.
CS(=O)(=O)N1CCC(C(=O)N2CCN(C(c3ccccc3)c3ccccc3)CC2)CC1,4.5,-0.9,6.7,-14.5,3.5,.
Nc1nnnn1/N=C/c1cc(Cl)ccc1O,22.9,-23.3,38.2*,.,26.7,46.2*
CCn1c(COc2ccccc2)nnc1SCC(=O)CC(=O)Nc1ccccc1OC,0.2,0.1,34.7*,-16.8,-11.3,-6.4
Cc1ccccc1N=C(N)Nc1ccccc1C,63.0*,.,43.0*,.,13.2,43.4*
O=C(NCCN1CCN(Cc2ccccc2)CC1)c1ccc(CS(=O)(=O)c2ccc(Br)cc2)o1,1.7,-2.3,2.3,.,0.3,.
O=C(CNC(=O)c1cccnc1)N/N=C/c1ccc(O)cc1O,20.7,-0.4,32.8*,.,-1.3,11.0
O=C(COc1ccccc1)NCC(=O)Nc1cccc(S(=O)(=O)NC2=NCCC2)c1,1.7,1.7,-4.6,-15.5,-11.2,.
COCC(=O)NCc1ccc2c(c1)cc(C)n2C,30.1,-1.4,35.6*,14.8,11.4,13.8
Cc1ccc2oc(C(=O)NCc3ncc(C)[nH]3)c(C)c2c1,1.9,-2.1,4.2,.,-1.4,.
CCCCCCNc1c(C(=O)OCC)c(=O)[nH]c2ccccc12,-4.2,-1.2,-2.5,5.5,2.3,.
CCc1nc2ccc(C(=O)NCCCN3CCCC3=O)cn2c1N(C)Cc1ccc(OC)cc1,.,.,.,.,-2.7,.
Cc1sc2ncnc(SCC(=O)Nc3ccc(S(=O)(=O)N4CCOCC4)cc3)c2c1C,.,.,-1.0,.,-2.5,.
CC(C)(C)c1ccc(CCC2OCC(C[N+]3(C)CCOCC3)O2)cc1 (stereo unspecified),-18.1,2.8,0.6,1.2,-6.4,.
CCCn1c(N)c(N(CCOC)C(=O)Cc2ccc(S(=O)(=O)N3CCOCC3)s2)c(=O)[nH]c1=O,40.5*,-25.6*,38.0*,.,-0.6,51.1*
CN1C(=O)c2cccc3c(Cl)ccc(c23)C1=O,7.3,-1.6,3.6,1.9,4.1,.
CC(=O)Oc1ccc(N2C(=O)C3C(C2=O)C(C(=O)c2ccc(Cl)cc2)N2CCCC32)cc1 (stereo unspecified),78.2*,-7.0,57.9*,42.9,6.0,14.3
COC(=O)c1cc2c(-c3ccccc3)cc3ccccn3c-2c1C(=O)OC,35.8*,-1.9,31.5*,61.1*,7.0,12.4
CSC1=NC(C)(C)CC2(C)Nc3ccccc3N12 (stereo unspecified),15.4,-0.1,46.8*,-5.8,9.7,0.1
COCCNC(=O)CCC1CCN(Cc2cccc(Oc3ccccc3)c2)CC1,-6.7,1.0,-1.3,.,-14.6,.
SMILES,Bcl-xL primary,MEX-5 binding,GLD-1 TGE inh,EBV gp42 block,eLon inh,GLD-1 TGE cf
COc1cccc(C(=O)NN2CC(O)=C(c3nc4ccccc4s3)C2=N)c1,-0.3,-1.0,30.8*,-8.9,-7.5,-6.5
Cc1cc2cc(CNC(=O)c3ccc4c(c3)OCO4)ccc2n1C,33.2*,-0.5,43.6*,-0.6,25.0*,6.3
COC(=O)c1c(C(=O)OC)c2cccc3cc(-c4ccccc4)c4ccc1c4n32,24.6,-0.3,30.9*,25.0,3.8,15.5
Oc1c(Br)cc(Br)cc1C=Nc1cccc2ncccc12,74.2*,-1.3,53.0*,.,10.6,3.4
CCOC(=O)C1=CN(Cc2ccco2)S(=O)(=O)NC1c1ccc(F)c(Cl)c1 (stereo unspecified),.,.,.,.,-0.2,.
CCOc1ccc(S(=O)(=O)NCCC(=O)N(C)CC(=O)Nc2ccc(N3CCOCC3)cc2)cc1,3.5,-0.6,8.5,.,3.6,.
